High-throughput results from PubChem BioAssay.
This is a sample that favours compounds with a hit; in the whole collection about 4.3% have one here.
D3 ag: agonists of human D3 dopamine receptor; P35462; D3R DiscoveRx beta-arrestin cells, luminescence, 90 min; max activation, %; 410,000 tested, 0.58% active; AID 652048; in the data active = max activation above about 30%
Target sequence (P35462 whole entry, looked up): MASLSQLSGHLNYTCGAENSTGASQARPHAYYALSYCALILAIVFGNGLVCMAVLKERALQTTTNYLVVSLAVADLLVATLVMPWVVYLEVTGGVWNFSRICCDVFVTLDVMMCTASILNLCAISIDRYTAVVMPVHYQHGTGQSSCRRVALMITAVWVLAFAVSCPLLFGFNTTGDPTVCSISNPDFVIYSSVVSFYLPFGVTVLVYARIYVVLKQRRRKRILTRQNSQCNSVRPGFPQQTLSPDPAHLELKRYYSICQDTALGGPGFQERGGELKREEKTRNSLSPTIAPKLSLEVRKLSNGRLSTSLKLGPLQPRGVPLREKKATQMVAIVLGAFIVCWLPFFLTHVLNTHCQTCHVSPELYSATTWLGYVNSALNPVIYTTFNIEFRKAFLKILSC
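Agonist-mode cell screen: cells plated at 1500/well and incubated overnight at 37 °C, then exposed to library compounds for 90 min at 37 °C. Detection reagent was added for 30–60 min at room temperature, and luminescence was read.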
D3 antag: blocks the human D3 dopamine receptor; P35462; D3R cells, DiscoveRx beta-arrestin luminescence, antagonist mode; active compounds read low; max response, negative = inhibition, %; 360,000 tested, 2.5% active; AID 652054; in the data active = max response below about -50%; inconclusive = no clear call, values can overlap the other calls
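Cells expressing the human receptor were seeded at 1500 cells/well, incubated overnight at 37 degrees C in 5% CO2, then exposed to library compounds with dopamine controls for 90 minutes at 37 degrees C before luminescent detection.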
GLP1R ag: activates the human GLP-1 receptor. Potency, µM (titrated, usually from 45.6 µM), usual class: activators. AID 624172. P43220. HEK293 GLP-1R CRE-luciferase, luminescence, 4-6 h; cells express a hypersensitive GLP-1R form. 380,000 tested, 0.007% active
GLP1R inv ag: GLP-1 receptor (human) inverse agonism | Potency, µM (top dose mostly 38.3 µM), actives largely listed as inhibitors | 410,000 tested, 1.6% active | HEK293 GLP-1R CRE-luciferase, luminescence, 24 h; GLP-1R form is constitutively active | P43220; also: nearly all actives have a fitted effect of over 55% in size
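Inverse agonism was detected as reduced cAMP-driven luciferase luminescence after 24 h compound treatment. The cells were HEK293 clones expressing constitutively active human GLP-1R with the reporter. Reporter-only and GPR119 cell lines served as counterscreen controls.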
Each line names hits and unclear results; the compound was inactive in the other large screens; ! = not active in a repeat. Unless noted, calls follow the shape of the dose curve; as a rule, active = well fitted curve in the direction sought with a large enough effect; inconclusive = small, poorly fitted or top-dose-only effect, or another doubt; inactive = no such curve, though single readings can be large; an effect the other way counts as inactive or inconclusive.

c1ccc(CNc2ncnc3ccccc23)cc1	D3 ag 33!
CC(=O)Nc1ccc(NC(=O)C2CCN(C(=O)C3CC(=O)N(c4ccc(C)cc4)C3)CC2)cc1 (configuration not stated)	none
Oc1ccc(Br)cc1/C=N/Nc1nc(N2CCCCC2)nc(N2CCOCC2)n1	GLP1R inv ag inconclusive
CCn1c(=O)sc2cc(NC(=O)c3cccc(OC)c3)ccc21	none (no result: D3 antag)
CC(C)C[C@@H](NC(=O)[C@H](Cc1ccccc1)NC(=O)c1cnccn1)B(O)O	none (no result: D3 ag, D3 antag, GLP1R inv ag)
C=CCc1ccccc1OCC(O)CNC (configuration not stated)	D3 antag -64
CCc1cccc(NC(=O)CSc2nc3ccccc3nc2N2CCCCC2)c1	GLP1R inv ag inconclusive (no result: D3 antag, GLP1R ag)
CN1CCCN(Cc2ccc(Cl)cc2Cl)CC1	D3 antag -78, GLP1R inv ag inconclusive
CCc1nnc(NC(=O)c2cccc(S(=O)(=O)N3CC(c4ccccc4)CC3=O)c2)s1 (configuration not stated)	none
COc1ccccc1NC(=O)CN1C(=O)CC(c2ccc(C)c(C)c2)=Nc2ccccc21	GLP1R inv ag 10µM (no result: D3 antag, GLP1R ag)
CCn1c(NC(=O)c2ccc(COc3ccc(C)cc3[N+](=O)[O-])o2)nc2ccccc21	D3 ag 37
C[C@@H]1NC(=O)[C@@H](N)CNC(=O)[C@H](C2CCNC(N)=N2)NC(=O)/C(=C/NC(N)=O)NC(=O)[C@H](CNC(=O)C[C@@H](N)CCCN)NC1=O (some centres not stated)	none (no result: D3 antag, GLP1R ag, GLP1R inv ag)
O=C(NCCNC(=O)c1ccccn1)c1ccccc1	none
CCOc1ccc2c(c1)c(=O)c(S(=O)(=O)c1ccc(Cl)cc1)cn2Cc1ccccc1C	none (no result: D3 antag)
CCOC(=O)N(C)c1c(CC)nc2c(OCCC3CCCCC3)cccn12	D3 antag inconclusive, GLP1R inv ag inconclusive
CN(C)CCCN(C(=O)c1ccc(S(=O)(=O)N2CCCCCC2)cc1)c1nc2cc3c(cc2s1)OCO3	GLP1R inv ag 10µM
CCC(C)(C)n1nnnc1C(c1ccccc1)N1CCN(Cc2ccccc2)CC1 (configuration not stated)	none
CCn1c(SCC(=O)c2ccc(Br)cc2)nnc1C(C)NC(=O)Cc1ccc(OC)cc1 (configuration not stated)	none
CCCC(c1nnnn1Cc1ccco1)N1CCN(c2cc(Cl)ccc2C)CC1 (configuration not stated)	D3 antag -62.1, GLP1R inv ag 5.01µM
O=C(Nc1nnc(-c2ccco2)o1)c1ccc2ccccc2c1	GLP1R inv ag inconclusive
CC(=O)N=c1sc(S(N)(=O)=O)nn1C	D3 antag -121
Cc1cccc(NC(=O)CSc2nc3ccccc3nc2N2CC(C)OC(C)C2)c1 (configuration not stated)	GLP1R inv ag inconclusive
c1ccc(CN2CCC(Nc3nc(-c4ccccc4)nc4ccccc34)CC2)cc1	GLP1R inv ag 5µM
O=C1C=CC(=O)N1c1ccc(OC(F)F)cc1	D3 antag -54.6
CC1S/C(=N\N=C\c2cccc([N+](=O)[O-])c2)N(C(C)(C)C)C1=O (configuration not stated)	GLP1R inv ag 3.5µM
CCN(Cc1ccccc1)S(=O)(=O)c1ccc(C(=O)N(CCCN(C)C)c2nc3cc(C)cc(C)c3s2)cc1	GLP1R inv ag inconclusive
CC(CCc1ccc(O)cc1)NCc1ccc(Br)cc1 (configuration not stated)	D3 ag 80, GLP1R inv ag inconclusive
CCOc1ccc(C(C(=O)NC2CCCC2)N(CCCO)C(=O)c2ccc(-c3ccccc3)[nH]2)cc1 (configuration not stated)	GLP1R inv ag 13µM
COc1ccc(C(CNC(=O)COc2cc(C)ccc2Cl)N2CCCCC2)cc1 (configuration not stated)	D3 antag -58.5
Cc1onc(-c2ccccc2Cl)c1C(=O)NCc1ccccc1F	none
CC(C)N(C(=O)[C@H]1C[C@H](CC(=O)NCCN2CCOCC2)C(=O)N2CCc3c([nH]c4ccc(Cl)cc34)[C@]12C)C(C)C	D3 antag -53
COc1cc(-c2ccc3c(=O)c4ccccc4sc3c2)cc(OC)c1OC	D3 ag 59.5
Cc1ccc(NC2=Nc3ccccc3N3C2=Nc2c(c(C)nn2-c2ccccc2)C3c2ccc(O)c(O)c2)cc1 (configuration not stated)	GLP1R inv ag 11.2µM
O=[N+]([O-])c1nc2ccccc2[nH]1	none
Cc1ccc(NC(NC(=O)c2cccs2)C(Cl)(Cl)Cl)cc1C (configuration not stated)	D3 antag inconclusive, GLP1R inv ag 12.6µM
Cc1csc2nc(COc3ccccc3NC(=O)c3ccccc3Cl)cc(=O)n12	none (no result: D3 antag)
COC(=O)c1ccc(NC(=O)CN2CCN(c3ccccc3C)CC2)cc1	D3 antag -77
O=C(NNC(=O)c1cccc(Br)c1)Nc1ccc(Cl)cc1	D3 antag -67
COc1ccc(CCNC(=O)Cc2nn(C)c(=O)c3ccccc23)cc1OC	none
Cc1ccccc1OCCOCCN1CCCCCC1	D3 antag inconclusive, GLP1R inv ag inconclusive
COc1ccc2sc(N(CCCN(C)C)C(=O)c3ccc(S(=O)(=O)N(C)Cc4ccccc4)cc3)nc2c1	GLP1R inv ag inconclusive
